# Experimental data reported in article PMC4336329 (PLoS ONE, 2015).
# Among all 310,000 compounds or so, about 14,000 (4.5%) showed an effect of 50% or more. The effect is printed as a negative number. The entries come from a sample that favours strong results as a whole.
# Target: human ether-à-go-go-related gene (hERG) potassium channel (human, UniProt Q12809)
# Experiment: primary screen, population patch clamp on CHO cells stably expressing hERG; higher = less effect of the substance
# 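Further: peak tail current of the secondary pulse compared with the same well before compound.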
# Chain of human ether-à-go-go-related gene (hERG) potassium channel (Q12809 whole entry, looked up): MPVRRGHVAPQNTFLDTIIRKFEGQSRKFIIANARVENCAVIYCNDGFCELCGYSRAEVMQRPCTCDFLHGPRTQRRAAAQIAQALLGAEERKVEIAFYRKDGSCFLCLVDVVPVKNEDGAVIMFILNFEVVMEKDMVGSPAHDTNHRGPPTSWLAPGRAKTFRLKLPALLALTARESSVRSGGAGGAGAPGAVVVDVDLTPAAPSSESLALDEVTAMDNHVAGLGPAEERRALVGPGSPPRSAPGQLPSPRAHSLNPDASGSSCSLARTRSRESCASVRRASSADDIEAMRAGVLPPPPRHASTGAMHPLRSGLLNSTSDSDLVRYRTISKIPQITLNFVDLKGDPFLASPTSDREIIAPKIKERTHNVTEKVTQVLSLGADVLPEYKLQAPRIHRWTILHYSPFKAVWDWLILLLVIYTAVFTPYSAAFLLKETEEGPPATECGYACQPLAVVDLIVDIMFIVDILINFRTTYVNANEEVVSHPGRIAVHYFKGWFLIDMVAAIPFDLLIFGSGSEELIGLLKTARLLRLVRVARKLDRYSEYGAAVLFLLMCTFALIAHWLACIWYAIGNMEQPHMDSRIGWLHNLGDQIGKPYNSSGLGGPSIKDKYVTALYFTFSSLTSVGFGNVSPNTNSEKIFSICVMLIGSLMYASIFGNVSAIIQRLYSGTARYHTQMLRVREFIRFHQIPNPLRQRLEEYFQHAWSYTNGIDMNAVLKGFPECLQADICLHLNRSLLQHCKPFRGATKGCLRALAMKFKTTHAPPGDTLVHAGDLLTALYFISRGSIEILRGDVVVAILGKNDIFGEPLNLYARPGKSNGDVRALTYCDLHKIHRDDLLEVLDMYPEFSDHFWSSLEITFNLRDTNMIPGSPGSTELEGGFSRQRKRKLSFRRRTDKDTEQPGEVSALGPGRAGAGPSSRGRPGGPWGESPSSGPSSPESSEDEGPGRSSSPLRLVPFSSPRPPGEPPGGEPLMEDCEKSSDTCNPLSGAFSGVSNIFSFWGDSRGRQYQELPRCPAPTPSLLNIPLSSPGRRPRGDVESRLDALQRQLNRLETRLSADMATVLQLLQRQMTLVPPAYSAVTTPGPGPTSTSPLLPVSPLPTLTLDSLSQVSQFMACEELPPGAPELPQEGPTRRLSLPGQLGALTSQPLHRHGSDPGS
row,SMILES,"hERG current change (%, negative = inhibition) at 10uM"
1,CCC(C)NC(=O)CSC1=Nc2ccccc2C2=NC(CCC(=O)NCc3ccco3)C(=O)N12 (stereo not shown),-1.01%
2,COCCn1c(C)cc(C(=O)CN2C(=O)NC3(CCCCCCC3)C2=O)c1C,-59%
3,Cc1nc2ncnn2c(C)c1CCC(=O)N1CCc2ccccc21,-80.6%
4,CCC1(C)CC(C(N)=S)CCO1 (stereo not shown),27.4%
5,CC1CC(C)CN(CC(O)COC2CC(C)CC(C)(C)C2)C1.Cl (stereo not shown),-32.3%
6,O=C(CCC(=O)N1CCN(c2cccc(Cl)c2)CC1)N1CCN(c2ccccc2)CC1,-55.6%
7,Cc1ccsc1C1NC(=O)c2ccccc2N1 (stereo not shown),5.58%
8,Cc1ccc(C(=O)NCCCN2CCOCC2)o1,30.3%
9,COc1ccc(NC(=O)c2c(C)nn(-c3ccccc3)c2Cl)cc1,20.4%
10,CCc1cc(=O)oc2c3c(cc(OCC(=O)NC4CC4)c12)OC(C)(C)CC3,-13.9%
11,COc1cccc(C(c2c(NC(=O)c3ccccc3)sc(C)c2C)N2CCN(C)CC2)c1 (stereo not shown),-17.6%
12,COc1cccc(CN2CCN(Cc3nc4c(s3)CCCC4)CC2CCO)c1 (stereo not shown),-48.5%
13,CCOC(=O)C1CCN(CCC(=O)Nc2cccc(Cl)c2)CC1,-67.1%
14,COC(=O)c1[nH]c2ccc(C)cc2c1NC(=O)CN1CCN(c2ccc(F)cc2)CC1,-1.02%
15,CCn1ncc(/C=C/C(=O)c2ccccc2)c1C,5.83%
16,CCCN1CCN(C(=O)c2ccc3nc(CC)c(CC)nc3c2)CC1,1.54%
17,O=C(NCc1ccc2c(c1)OCO2)C1CCCN1C(=O)Nc1ccc(Cl)cc1 (stereo not shown),-17.4%
18,O=C(c1ccccc1)N1CCN(C(=O)c2ccc([N+](=O)[O-])cc2)CC1,-53.9%
19,Cc1ccnc(SCc2cc(=O)c(OC(=O)c3ccco3)co2)n1,4.97%
20,Cc1[nH]n(-c2ccccc2)c(=O)c1/C=N/n1c(C)nc2ccccc2c1=O,11.8%
21,CC1(C)CC(N2CCCCC2)=CC(=[N+]2CCCCC2)C1.[I-],8.09%
22,CC1CN(C(=O)CN2C(=O)NC3(CCCC3)C2=O)C(=Nc2cccc(S(=O)(=O)N(C)C)c2)S1 (stereo not shown),-32%

row,SMILES,"hERG current change (%, negative = inhibition) at 10uM"
1,CCNC(=O)/C=C/c1ccccc1[N+](=O)[O-],8.82%
2,O=C(CCC(=O)c1ccc(Br)cc1)Nc1ccc(F)cc1,23.7%
3,COc1ccccc1C1NC(=O)NC(C)=C1C(=O)OC1CCCCC1 (stereo not shown),6.66%
4,C=CCn1c(NCc2ccco2)nc2ccccc21,-8.07%
5,O=C(CCC1N=C2c3ccccc3N=C(SCc3cccc(Cl)c3)N2C1=O)NCc1ccco1 (stereo not shown),-42.2%
6,O=C(CN1C(=O)NC(c2ccccc2)(c2ccccc2)C1=O)NC1CCS(=O)(=O)C1 (stereo not shown),5.23%
7,Cc1ccc(C(=O)N/C(=C/c2cccs2)C(=O)NCCCn2ccnc2)cc1,-71.9%
8,CCOC(=O)c1cc(-c2ccccc2)nn1Cc1cc(C)no1,-4.06%
9,O=C(NCCN1CCOCC1)c1cc2sccc2n1Cc1ccc(Cl)cc1,-59.9%
10,CCOC(=O)CNC(=O)CSc1nnc(NC(=O)c2ccc3c(c2)OCO3)s1,3.8%
11,CCN1CCN(c2cc(C)c3cc(NC(=S)N4CCCC4)ccc3n2)CC1,-15.9%
12,COc1ccc(OC)c(CN2CCN(CCCc3ccccc3)C(CCO)C2)c1 (stereo not shown),-68.6%
13,O=C(Cn1c(C(=O)N2CCc3ccccc3C2)cc2sccc21)c1ccccc1,4.01%
14,C=CCNC(=O)/C(=C/c1ccccc1OCC)NC(=O)c1ccccc1,2.63%
15,Cc1cc(=O)n(C)c(=O)n1CCCCCCN1CCCC1.O=C(O)C(=O)O,8.96%
16,Br.CN(/N=C/c1ccncc1)C1=NCCN1,5.06%
17,O=C(O)CCn1c(-c2ccccc2)cc2c1CCCC2=O,14.1%
18,O=C(Nc1nnc(-c2ccncc2)s1)Nc1ccccc1F,14.2%
19,Cc1cc(C)c2c(CN3CCN(C/C=C/c4ccccc4)CC3)cc(=O)oc2c1,-76.9%
20,CCOc1ccc(CN2CCN(Cc3ccc(C)o3)CC2CCO)cc1 (stereo not shown),-104%
21,CN(C)/C=C(/C(=O)c1ccc(Cl)c(Cl)c1)c1nnnn1-c1ccccc1,9.85%
22,COc1ccc(NC(=O)CCc2nnc3ccc(N4CCN(c5cccc(OC)c5)CC4)nn23)cc1,-22.8%

row,SMILES,"hERG current change (%, negative = inhibition) at 10uM"
1,CCN(CC(=O)NCc1cccs1)C(=O)c1ccc(S(=O)(=O)N(C)C)cc1,48.6%
2,CCc1c(C)nc2ncnn2c1N1CCN(S(=O)(=O)c2ccc(OC)cc2)CC1,-36%
3,CCOC(=O)CSc1nnc(Cc2ccccc2)n1-c1ccc(C)cc1,-37.4%
4,C/C(=N\NC(=O)CCCOc1ccc(Cl)cc1C)c1ccc(C)o1,3.58%
5,C=CCNC(=O)c1ccc(C(=O)c2ccccc2)cc1,-27.8%
6,CCC(=Nc1ccccc1N)c1c(O)[nH]c(=O)[nH]c1=O,18.5%
7,CC(=O)c1cccc(OCC(=O)N(C)CC(=O)Nc2ccc(F)cc2)c1,-8.68%
8,CC1(c2ccc(OC(F)F)cc2)NC(=O)N(CC(=O)N2c3ccccc3NC(=O)C2(C)C)C1=O (stereo not shown),-6.78%
9,COc1ccc(C2c3ccc4ccccc4c3Oc3ncn(CCCO)c(=N)c32)cc1 (stereo not shown),-71.6%
10,O=C(NCCN1CCOCC1)c1cc([N+](=O)[O-])ccc1Cl,6.5%
11,CC(C)Oc1ccc(S(=O)(=O)N2CCOCC2)cc1NC(=O)C1CCCCC1,-19.6%
12,Br.CCn1c(=N)n(Cc2ccccc2F)c2ccccc21,-37.5%
13,O=C(Nc1cccc(-c2nc3ccccc3s2)c1)c1cccs1,-53.1%
14,Cc1ccc(OCCNC(=O)c2cccc(S(=O)(=O)N3CCN(C)CC3)c2)cc1,-16.6%
15,Cc1ccc(C(=O)N/C(=C\c2cn(C)c3ccccc23)C(=O)NCCCn2ccnc2)cc1,-7.74%
16,COc1cc2c(cc1NC(=O)/C=C/c1ccccc1)oc1ccccc12,18.8%
17,Brc1cnc(N2CCCCC2)nc1N1CCOCC1,-6.45%
18,Cc1cc(Nc2cccc(O)c2)c2ccccc2n1.Cl,-64.2%
19,O=C(CSc1ccc(Cl)cc1)N1CCN(c2c(Cl)cccc2[N+](=O)[O-])CC1,-17.2%
20,COc1ccc(NC(=O)CSc2nnc(-c3ccco3)c(-c3ccco3)n2)cc1OC,-29.4%
